Where “and” joins values, the source holds several entries; their conditions need not be identical. Equal entries are not always repeated. Results filed as inconclusive are left out. Calls of active or inactive are those of the source. The call rests on the fitted dose curve; in most records, active means well fitted curve in the direction sought with a large enough effect; inconclusive means small, poorly fitted or top-dose-only effect, or another doubt; inactive means no such curve, though single readings can be large; an effect the other way counts as inactive or inconclusive.
Assays:
[1] = target: Phenylethanolamine N-methyltransferase (Homo sapiens) (UniProt P11086); test: Confirmatory Screen for Target Class Profiling of Small Molecule Inhibitors of Methyltransferases (AID 1745852); conditions: MTase-Glo luminescence, SAH detection, recombinant enzyme; measured here: PNMT max response; stronger effect = lower value
[2] = target: Glutathione peroxidase 1 (Homo sapiens) (UniProt P07203); test: Primary qHTS Assay for Inhibitors of Recombinant Selenoprotein Glutathione Peroxidase 1 (GPX1) (AID 1845191); conditions: recombinant GPX1, GR-coupled NADPH fluorescence, 15 min; series mostly up to 48.8 µM; further: nearly all actives have a fitted effect of over 65% in size
Method in brief: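 10 nM GPX1 + cpd, 30 min RT; start w/ 1 mM GSH, 0.5 mM cumene hydroperoxide, 0.5 mM NADPH, 100 nM GR, 0.01% BSA; buffer 50 mM Tris-HCl pH 7.5, 2 mM EDTA, 150 mM NaCl; Fl 340/450, 0 & 15 min.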

[3] = NCATS anti-infectives library activity on HEK293 viability as a counter-qHTS vs the C. elegans viability qHTS (AID 1745854); conditions: HEK293 viability counter-screen; series mostly up to 41.8 µM;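 further: HEK293 cells exposed to compounds for 24 hr before the viability read; on the % scale 0 is the no-effect control and ±100 the full control effect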
Method in brief: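 HEK293 cells (1,500/well) exposed 24 hr at 37C to 1:5 titrations, up to 41.7 uM final; counter-screen to a C. elegans viability qHTS. Viability by CellTiter-Glo luminescence after 10 min at room temperature; digitonin as control.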

Sequence of Glutathione peroxidase 1 (Homo sapiens) (P07203 whole entry, looked up): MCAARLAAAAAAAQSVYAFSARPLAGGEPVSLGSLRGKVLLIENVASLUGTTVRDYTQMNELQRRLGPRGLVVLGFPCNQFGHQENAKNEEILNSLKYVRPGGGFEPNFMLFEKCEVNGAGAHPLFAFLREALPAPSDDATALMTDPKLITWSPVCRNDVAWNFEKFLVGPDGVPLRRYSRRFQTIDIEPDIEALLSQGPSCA
Sequence of Phenylethanolamine N-methyltransferase (Homo sapiens) (P11086 whole entry, looked up): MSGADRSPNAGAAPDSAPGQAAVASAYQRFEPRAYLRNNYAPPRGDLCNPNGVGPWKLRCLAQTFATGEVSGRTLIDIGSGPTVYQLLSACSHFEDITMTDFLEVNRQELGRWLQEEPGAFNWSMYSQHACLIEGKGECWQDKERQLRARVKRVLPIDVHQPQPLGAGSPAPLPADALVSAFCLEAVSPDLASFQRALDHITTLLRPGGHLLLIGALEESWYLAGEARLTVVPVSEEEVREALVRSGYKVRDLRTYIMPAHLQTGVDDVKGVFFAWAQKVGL

Row | Compound | activity [1] | Potency [2] | outcome [3]
1 | C[C@@H]1O[C@@H](O[C@H]2[C@H](OC(=O)C34CCC(C)(C)CC3C3=CCC5C6(C)CC(O)C(O[C@@H]7O[C@H](CO)[C@@H](O)[C@H](O)[C@H]7O)C(C)(C(=O)O)C6CCC5(C)C3(CO)CC4)O[C@H](C)[C@H](O)[C@@H]2O)[C@H](O)[C@H](O)[C@H]1O[C@@H]1OC[C@@H](O)[C@H](O)[C@H]1O (stereo not given in full) | -2.81% | inactive | 
2 | OC[C@H]1O[C@@H](Oc2ccc(O)c3cccc(O)c23)[C@H](O)[C@@H](O)[C@@H]1O | -70.9% | inactive | 
3 | O=C(O[C@@H]1O[C@H](CO)[C@@H](O)[C@H](O)[C@H]1O)c1c(O)cc(O)cc1/C=C/c1ccccc1 | -9.3% | inactive | 
4 | COc1cc2c(Nc3ccc(Cl)c(Cl)c3F)ncnc2cc1OCC1C[C@@H]2CN(C)C[C@@H]2C1 (stereo not given in full) | -80.2% | inactive | 
5 | COC(=O)C1=COC(OC2OC(CO)C(O)C(O)C2O)C2C1CC(OC(=O)C(O)CC(=O)O)C2C (stereo not given) | 1.07% | inactive | 
6 | CC1(C)CC[C@]2(C(=O)O[C@@H]3O[C@H](CO)[C@@H](O)[C@H](O)[C@H]3O)CC[C@]3(C)C(=CCC4[C@@]5(C)C[C@@H](O)[C@H](O)[C@@](C)(CO)C5CC[C@]43C)C2C1 (stereo not given in full) | -4.38% | inactive | 
7 | CNC1CCN(C(Cc2cccc(-c3ccncc3)c2)C(=O)c2sc3c(F)ccc(F)c3c2Cl)CC1 (stereo not given) | -11.9% |  | 
8 | Cc1[nH]cnc1C1CCN(c2nc3cccc4c3n2CCC4=O)CC1 | 1.15% | inactive | 
9 | CC(CCC1C(C(=O)O)=CC(=O)CC1(C)C)O[C@@H]1O[C@H](CO)[C@@H](O)[C@H](O)[C@H]1O (stereo not given in full) | -4.16% | inactive | 
10 | COc1cc(/C=C/c2cc(O)cc(O[C@@H]3O[C@H](CO)[C@@H](O)[C@H](O)[C@H]3O)c2)ccc1O | 1.65% | inactive | 
11 | CC1(C)CCC2(C(=O)OC3OC(COC4OC(CO)C(O)C(O)C4O)C(O)C(O)C3O)CCC3(C)C(=CCC4C5(C)CCC(O)C(C)(C(=O)O)C5CCC43C)C2C1O (stereo not given) | -5.74% | inactive | 
12 | CC1(CO)CC[C@]2(C(=O)O[C@@H]3O[C@H](CO)[C@@H](O)[C@H](O)[C@H]3O)CC[C@]3(C)C(=CCC4[C@@]5(C)C[C@H](O)[C@H](O[C@@H]6OC[C@@H](O)[C@H](O)[C@H]6O)[C@@](C)(CO)C5CC[C@]43C)C2C1 (stereo not given in full) | 2.01% | inactive | 
13 | NS(=O)(=O)OC[C@@H]1C[C@@H](n2ccc3c(N[C@H]4CCc5ccccc54)ncnc32)C[C@@H]1O | -79.3% and -73.9% | inactive | inactive
14 | OC1COC(OCC2OC(OCCc3ccccc3)C(O)C(O)C2O)C(O)C1O (stereo not given) | 0% | inactive | 
15 | COc1cc(N2CCC(O)CC2)ccc1Nc1cc(Nc2ccccc2S(=O)(=O)C(C)C)c2cc[nH]c2n1 | 0.382% | inactive | 
16 | CC1(C)O[C@@]2(C)CC[C@@H]1C[C@@H]2OC1OC(CO)C(O)C(O)C1O (stereo not given in full) | 0.858% | inactive | 

Row | Compound | activity [1] | Potency [2] | outcome [3]
17 | CC(C)(O)/C=C1/C(=O)C(C)(C)C(=O)C(C)(C)C1(O)O[C@@H]1O[C@H](COC(=O)c2cc(O)c(O)c(O)c2)[C@@H](O)[C@H](O)[C@H]1O (stereo not given in full) | -0.785% | inactive | 
18 | C=Cc1cc(O)cc2nc(-c3ccc(O)c(F)c3)oc12 | -50.4% |  | 
19 | O=C(O)CCc1cccc(O[C@@H]2O[C@H](CO)[C@@H](O)[C@H](O)[C@H]2O)c1O | -5.98% | inactive | 
20 | CC1=CC(=O)CC(C)(C)C1CCC(C)OC1OC(COC(=O)c2cc(O)c(O)c(O)c2)C(O)C(O)C1O (stereo not given) | 0% | inactive | 
21 | COc1cc(C2Oc3c(OC)cc(/C=C/C(=O)OC[C@H]4O[C@@H](OC(C)(C)C(=O)O)[C@H](O)[C@@H](O)[C@@H]4O)cc3C2CO)ccc1O (stereo not given in full) | -7.93% | inactive | 
22 | CC1=CC(=O)CC(C)(C)C1(O)CCC(C)O (stereo not given) | 4.65% | inactive | 
23 | CN1CCC(c2c[nH]c3ccc(NC(=O)c4ccc(F)cc4)cc23)CC1 | -4.53% | inactive | 
24 | COc1ccc(/C=C/C(=O)O[C@@H]2[C@@H](OC(C)=O)[C@@H](OC(C)=O)[C@H](O[C@H]3[C@@H]4C=CO[C@@H](O[C@@H]5O[C@H](CO)[C@@H](O)[C@H](O)[C@H]5O)[C@@H]4[C@@]4(CO)O[C@@H]34)O[C@H]2C)cc1O | -9.65% | inactive | 
25 | C/C=C(\C)C(=O)O[C@H]1[C@@H](O[C@]2(COC(=O)CC(C)C)O[C@H](COC(=O)C(C)C)[C@@H](OC(C)=O)[C@@H]2O)O[C@H](COC(C)=O)[C@@H](O)[C@@H]1O | -1.49% | inactive | 
26 | CCOc1ccc(-c2ccc(Cn3c(CC(C)(C)C(=O)O)c(SC(C)(C)C)c4cc(OCc5ccc(C)cn5)ccc43)cc2)cn1 | -31.2% and -7.43% | inactive | 
27 | CC1CC(=O)C2=C(O1)OC1(C)CCC3C(C)(C)C=CC(=O)C3(C)C1C2 (stereo not given) | -3% | inactive | 
28 | CC(C)N(C[C@H]1O[C@@H](n2cnc3c(N)ncnc32)[C@H](O)[C@@H]1O)C1CC(CCc2nc3ccc(C(C)(C)C)cc3[nH]2)C1 (stereo not given in full) | -90.9% and -89.3% | inactive | 
29 | CC(C)(O)C1CC=C(C(=O)OCC2OC(Oc3c(O)cc(C(=O)O)cc3O)C(O)C(O)C2O)CC1 (stereo not given) | -2.18% | inactive | 
30 | Cc1ccc2c(c1)C=Cc1cc(C)ccc1C2c1cn(Cc2ccc(C(=O)Nc3nn[nH]n3)o2)c(=O)[nH]c1=S | -2.77% |  | 
31 | C=C[C@](C)(CC/C=C(\C)C(=O)O)O[C@@H]1OC[C@H](O)[C@H](O)[C@H]1O | 0.753% | inactive | 

Reference: PubChem BioAssay (NCATS)
